# Values without a mark were called inactive.
# Tests used:
# Test in all cases: log2 ratio of Biotin-Ahx-Ub-VS probe labelling (fragment/DMSO); higher = less target engagement (more negative = stronger competition), active = hit call of the paper (q ≤ 0.05, log2 ratio ≤ -1)
# Conditions in all cases: compound concentration: 200 uM; treatment time: 3 h
# USP19 = target: T1, USP19 (UniProt O94966)
# T1 sequence (whole entry): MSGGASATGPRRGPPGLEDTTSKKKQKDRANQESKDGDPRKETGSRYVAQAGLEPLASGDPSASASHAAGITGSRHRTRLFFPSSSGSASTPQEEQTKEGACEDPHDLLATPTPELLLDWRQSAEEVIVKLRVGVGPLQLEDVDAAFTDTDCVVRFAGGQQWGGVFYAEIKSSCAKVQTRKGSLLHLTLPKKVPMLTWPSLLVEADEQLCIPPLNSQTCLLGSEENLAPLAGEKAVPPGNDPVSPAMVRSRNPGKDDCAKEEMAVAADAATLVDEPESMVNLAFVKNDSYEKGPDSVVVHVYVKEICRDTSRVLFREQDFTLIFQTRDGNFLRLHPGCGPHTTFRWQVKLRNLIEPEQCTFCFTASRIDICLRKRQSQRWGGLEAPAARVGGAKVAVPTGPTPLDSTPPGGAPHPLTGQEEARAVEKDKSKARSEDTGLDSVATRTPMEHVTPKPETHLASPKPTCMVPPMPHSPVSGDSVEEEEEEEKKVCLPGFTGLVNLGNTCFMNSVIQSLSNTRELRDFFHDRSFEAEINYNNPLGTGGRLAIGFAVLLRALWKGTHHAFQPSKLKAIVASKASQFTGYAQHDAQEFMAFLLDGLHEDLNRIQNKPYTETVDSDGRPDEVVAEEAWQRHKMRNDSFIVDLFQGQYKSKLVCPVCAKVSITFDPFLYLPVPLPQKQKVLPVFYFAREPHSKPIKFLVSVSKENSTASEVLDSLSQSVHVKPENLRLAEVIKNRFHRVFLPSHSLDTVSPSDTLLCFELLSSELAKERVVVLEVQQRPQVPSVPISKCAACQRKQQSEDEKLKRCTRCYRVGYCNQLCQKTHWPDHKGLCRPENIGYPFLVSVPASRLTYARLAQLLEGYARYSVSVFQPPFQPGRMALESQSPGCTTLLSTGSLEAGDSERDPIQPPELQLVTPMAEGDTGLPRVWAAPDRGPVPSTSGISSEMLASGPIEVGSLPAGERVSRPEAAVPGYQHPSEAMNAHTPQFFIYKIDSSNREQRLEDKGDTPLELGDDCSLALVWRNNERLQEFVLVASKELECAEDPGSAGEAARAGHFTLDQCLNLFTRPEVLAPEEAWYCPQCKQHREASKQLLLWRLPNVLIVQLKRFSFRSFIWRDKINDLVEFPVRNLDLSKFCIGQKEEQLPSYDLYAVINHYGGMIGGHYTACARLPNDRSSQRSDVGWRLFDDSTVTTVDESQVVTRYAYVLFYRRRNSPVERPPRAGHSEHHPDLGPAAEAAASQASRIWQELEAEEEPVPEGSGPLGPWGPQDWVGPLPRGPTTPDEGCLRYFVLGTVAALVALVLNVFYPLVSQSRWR
# Summary of the method: (§1)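 HEK293T lysate in Tris/CHAPS/IGEPAL buffer with protease inhibitors (495 µg per sample) was given fragment at 200 µM or vehicle for 3 h, in triplicate. It then received Biotin-Ahx-Ub-VS at 0.5 µM final for 1 h. Labelled DUBs were NeutrAvidin-enriched, digested with LysC and trypsin, and run by diaPASEF LC-MS/MS. Values are average log2 fragment/vehicle ratios by unpaired t-test on global-median-normalised Spectronaut quantities of proteins with ≥2 unique peptides.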
# USP22 = target: T2, USP22 (UniProt Q9UPT9)
# T2 sequence (whole entry): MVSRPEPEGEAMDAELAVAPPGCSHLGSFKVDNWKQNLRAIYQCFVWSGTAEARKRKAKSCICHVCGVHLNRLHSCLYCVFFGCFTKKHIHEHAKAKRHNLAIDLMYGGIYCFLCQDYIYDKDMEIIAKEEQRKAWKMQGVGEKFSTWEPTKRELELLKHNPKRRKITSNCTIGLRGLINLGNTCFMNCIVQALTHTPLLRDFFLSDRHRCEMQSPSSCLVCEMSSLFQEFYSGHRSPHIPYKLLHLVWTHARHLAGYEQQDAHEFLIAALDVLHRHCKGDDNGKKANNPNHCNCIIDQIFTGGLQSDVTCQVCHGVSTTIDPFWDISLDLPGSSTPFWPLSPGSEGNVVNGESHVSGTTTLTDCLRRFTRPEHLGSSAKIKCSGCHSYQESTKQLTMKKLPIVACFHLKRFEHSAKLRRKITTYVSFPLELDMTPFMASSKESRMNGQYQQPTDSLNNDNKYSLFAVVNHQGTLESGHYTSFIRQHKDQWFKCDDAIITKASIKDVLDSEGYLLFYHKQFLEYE
# Summary of the method: as §1
# USP24 = USP24 (UniProt Q9UPU5)
# Summary of the method: as §1
# USP25 = target: T3, USP25 (UniProt Q9UHP3)
# T3 sequence (whole entry): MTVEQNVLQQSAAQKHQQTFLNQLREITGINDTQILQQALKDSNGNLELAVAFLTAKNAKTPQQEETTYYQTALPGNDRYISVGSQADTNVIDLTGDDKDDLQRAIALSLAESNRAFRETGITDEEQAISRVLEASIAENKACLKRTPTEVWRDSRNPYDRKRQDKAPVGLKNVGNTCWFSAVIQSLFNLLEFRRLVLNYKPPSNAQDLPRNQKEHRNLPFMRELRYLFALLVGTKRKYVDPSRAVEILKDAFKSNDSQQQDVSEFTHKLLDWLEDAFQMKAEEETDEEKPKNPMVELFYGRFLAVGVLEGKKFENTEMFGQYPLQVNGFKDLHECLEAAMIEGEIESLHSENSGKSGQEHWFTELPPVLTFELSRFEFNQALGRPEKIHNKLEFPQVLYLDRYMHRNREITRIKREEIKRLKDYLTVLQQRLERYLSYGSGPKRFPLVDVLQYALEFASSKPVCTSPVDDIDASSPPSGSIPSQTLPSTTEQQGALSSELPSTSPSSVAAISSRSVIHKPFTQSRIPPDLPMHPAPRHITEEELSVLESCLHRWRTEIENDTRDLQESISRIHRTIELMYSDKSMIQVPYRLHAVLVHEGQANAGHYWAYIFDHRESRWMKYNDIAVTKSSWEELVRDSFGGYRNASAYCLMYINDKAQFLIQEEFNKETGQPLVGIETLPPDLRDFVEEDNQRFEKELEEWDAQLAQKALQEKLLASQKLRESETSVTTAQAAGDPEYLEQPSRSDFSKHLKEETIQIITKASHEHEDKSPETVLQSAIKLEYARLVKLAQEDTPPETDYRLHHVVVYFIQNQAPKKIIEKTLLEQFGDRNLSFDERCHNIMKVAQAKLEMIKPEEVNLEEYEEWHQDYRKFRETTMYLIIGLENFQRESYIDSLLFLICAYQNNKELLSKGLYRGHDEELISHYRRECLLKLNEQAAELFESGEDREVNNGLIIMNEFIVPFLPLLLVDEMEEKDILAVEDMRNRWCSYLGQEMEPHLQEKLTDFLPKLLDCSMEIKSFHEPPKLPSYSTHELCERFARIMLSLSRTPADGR
# Summary of the method: as §1
# USP28 = target: T4, USP28 (UniProt Q96RU2)
# T4 sequence (whole entry): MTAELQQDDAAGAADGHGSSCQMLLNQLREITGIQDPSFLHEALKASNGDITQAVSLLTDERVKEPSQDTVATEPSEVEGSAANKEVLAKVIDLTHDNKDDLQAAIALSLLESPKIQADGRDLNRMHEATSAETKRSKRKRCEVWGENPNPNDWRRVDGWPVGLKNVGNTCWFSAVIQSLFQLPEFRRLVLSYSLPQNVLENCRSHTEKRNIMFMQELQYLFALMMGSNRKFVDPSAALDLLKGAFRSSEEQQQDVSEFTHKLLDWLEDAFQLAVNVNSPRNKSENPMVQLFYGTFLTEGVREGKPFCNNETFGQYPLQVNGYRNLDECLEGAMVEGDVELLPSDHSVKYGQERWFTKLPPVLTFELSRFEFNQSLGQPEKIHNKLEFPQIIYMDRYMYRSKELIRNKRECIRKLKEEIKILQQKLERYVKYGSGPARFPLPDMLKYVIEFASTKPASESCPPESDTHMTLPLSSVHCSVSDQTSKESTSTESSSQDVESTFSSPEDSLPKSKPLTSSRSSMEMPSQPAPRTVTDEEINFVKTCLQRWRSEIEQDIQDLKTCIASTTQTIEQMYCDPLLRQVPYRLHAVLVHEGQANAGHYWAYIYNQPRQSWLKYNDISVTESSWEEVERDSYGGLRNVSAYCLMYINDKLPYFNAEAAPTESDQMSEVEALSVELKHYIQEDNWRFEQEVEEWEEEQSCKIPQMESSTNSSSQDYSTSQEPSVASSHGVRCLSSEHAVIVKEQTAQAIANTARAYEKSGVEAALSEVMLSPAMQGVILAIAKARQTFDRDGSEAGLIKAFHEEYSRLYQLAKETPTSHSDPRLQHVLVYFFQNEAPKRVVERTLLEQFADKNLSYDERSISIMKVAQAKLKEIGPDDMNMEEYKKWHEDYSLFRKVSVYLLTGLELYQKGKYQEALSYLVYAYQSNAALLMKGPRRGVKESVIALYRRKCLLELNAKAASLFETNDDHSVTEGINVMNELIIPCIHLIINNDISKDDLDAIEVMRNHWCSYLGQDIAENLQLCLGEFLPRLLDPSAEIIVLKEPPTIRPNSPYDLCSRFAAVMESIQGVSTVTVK
# Summary of the method: as §1
# Sequence of USP24 (Q9UPU5 whole entry): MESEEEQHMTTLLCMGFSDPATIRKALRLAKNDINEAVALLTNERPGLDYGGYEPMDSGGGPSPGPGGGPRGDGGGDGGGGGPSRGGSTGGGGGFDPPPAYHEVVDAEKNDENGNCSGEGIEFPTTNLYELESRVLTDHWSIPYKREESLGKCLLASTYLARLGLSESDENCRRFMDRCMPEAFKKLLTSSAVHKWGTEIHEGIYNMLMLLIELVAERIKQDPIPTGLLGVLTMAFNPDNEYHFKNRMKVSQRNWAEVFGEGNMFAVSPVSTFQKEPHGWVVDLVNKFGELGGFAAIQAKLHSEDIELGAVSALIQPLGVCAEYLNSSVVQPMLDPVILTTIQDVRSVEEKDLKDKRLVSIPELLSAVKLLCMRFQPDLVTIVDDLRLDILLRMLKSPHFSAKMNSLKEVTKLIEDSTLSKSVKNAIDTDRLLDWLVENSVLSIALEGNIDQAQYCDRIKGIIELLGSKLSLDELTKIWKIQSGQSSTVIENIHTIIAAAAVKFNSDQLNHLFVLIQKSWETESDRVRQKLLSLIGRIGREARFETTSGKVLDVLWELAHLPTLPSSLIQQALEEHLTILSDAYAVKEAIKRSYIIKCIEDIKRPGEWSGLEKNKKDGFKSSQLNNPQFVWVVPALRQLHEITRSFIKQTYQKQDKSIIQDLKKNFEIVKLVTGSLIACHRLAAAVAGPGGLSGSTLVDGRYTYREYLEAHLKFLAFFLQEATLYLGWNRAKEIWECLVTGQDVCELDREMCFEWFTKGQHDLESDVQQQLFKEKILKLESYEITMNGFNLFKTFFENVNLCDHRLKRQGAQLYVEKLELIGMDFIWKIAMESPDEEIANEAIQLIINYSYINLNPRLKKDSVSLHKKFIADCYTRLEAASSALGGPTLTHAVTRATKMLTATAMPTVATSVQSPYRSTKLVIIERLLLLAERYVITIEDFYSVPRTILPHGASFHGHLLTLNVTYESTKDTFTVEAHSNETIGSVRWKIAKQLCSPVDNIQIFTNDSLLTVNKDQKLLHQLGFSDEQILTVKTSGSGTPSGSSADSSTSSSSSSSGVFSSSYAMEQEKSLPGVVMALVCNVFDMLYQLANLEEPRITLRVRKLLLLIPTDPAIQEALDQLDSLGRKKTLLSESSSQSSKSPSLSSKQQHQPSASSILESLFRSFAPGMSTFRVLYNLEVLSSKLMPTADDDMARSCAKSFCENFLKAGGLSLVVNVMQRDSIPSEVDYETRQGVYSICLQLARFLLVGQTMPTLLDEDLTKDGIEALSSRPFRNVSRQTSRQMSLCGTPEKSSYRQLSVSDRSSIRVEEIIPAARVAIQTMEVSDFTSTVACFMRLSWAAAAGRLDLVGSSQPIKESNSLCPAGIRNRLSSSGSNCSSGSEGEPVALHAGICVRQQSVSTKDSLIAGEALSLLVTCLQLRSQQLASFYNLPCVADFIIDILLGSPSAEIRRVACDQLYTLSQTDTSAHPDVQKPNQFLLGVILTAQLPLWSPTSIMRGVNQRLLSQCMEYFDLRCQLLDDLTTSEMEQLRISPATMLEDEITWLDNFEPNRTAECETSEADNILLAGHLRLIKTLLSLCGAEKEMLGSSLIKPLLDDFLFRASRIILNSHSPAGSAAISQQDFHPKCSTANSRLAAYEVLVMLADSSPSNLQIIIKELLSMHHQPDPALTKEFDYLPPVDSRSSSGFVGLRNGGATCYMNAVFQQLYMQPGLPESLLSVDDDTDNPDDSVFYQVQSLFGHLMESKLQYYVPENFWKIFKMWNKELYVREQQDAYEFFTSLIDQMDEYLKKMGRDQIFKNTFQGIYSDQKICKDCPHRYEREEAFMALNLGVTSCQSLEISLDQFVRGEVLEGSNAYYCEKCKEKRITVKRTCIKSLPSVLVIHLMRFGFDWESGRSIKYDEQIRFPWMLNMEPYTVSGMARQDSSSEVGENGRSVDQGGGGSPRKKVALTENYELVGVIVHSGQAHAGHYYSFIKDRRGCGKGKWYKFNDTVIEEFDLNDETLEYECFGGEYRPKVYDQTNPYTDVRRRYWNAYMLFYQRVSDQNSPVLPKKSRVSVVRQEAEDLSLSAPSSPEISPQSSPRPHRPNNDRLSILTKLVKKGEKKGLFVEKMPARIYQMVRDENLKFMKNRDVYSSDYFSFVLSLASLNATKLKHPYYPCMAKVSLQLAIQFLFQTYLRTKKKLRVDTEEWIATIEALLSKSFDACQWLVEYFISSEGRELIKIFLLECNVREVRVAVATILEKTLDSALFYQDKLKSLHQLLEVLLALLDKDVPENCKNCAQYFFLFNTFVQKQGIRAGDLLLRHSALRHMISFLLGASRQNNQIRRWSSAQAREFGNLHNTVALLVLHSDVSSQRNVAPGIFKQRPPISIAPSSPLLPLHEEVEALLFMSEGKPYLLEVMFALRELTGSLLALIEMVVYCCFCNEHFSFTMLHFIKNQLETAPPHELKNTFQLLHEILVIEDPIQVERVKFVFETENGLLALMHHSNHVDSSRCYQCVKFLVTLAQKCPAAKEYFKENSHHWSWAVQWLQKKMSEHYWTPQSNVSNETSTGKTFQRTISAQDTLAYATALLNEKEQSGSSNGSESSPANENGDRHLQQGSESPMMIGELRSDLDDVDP
smiles,measurement,setting,value
CC1Cc2ccccc2N1C(=O)CCl (stereo not given),log2 ratio of Biotin-Ahx-Ub-VS probe labelling,USP19,-0.643
same,log2 ratio of Biotin-Ahx-Ub-VS probe labelling,USP22,-0.161
same,log2 ratio of Biotin-Ahx-Ub-VS probe labelling,USP24,-1.61 (active)
same,log2 ratio of Biotin-Ahx-Ub-VS probe labelling,USP25,-0.876
same,log2 ratio of Biotin-Ahx-Ub-VS probe labelling,USP28,-0.929
